Results filed as inconclusive are left out. Where a call stands in place of a potency, no number is given. Activity calls are given as the source filed them. The call rests on the fitted dose curve.

Sequence of Estrogen receptor (Homo sapiens) (P03372 whole entry, looked up): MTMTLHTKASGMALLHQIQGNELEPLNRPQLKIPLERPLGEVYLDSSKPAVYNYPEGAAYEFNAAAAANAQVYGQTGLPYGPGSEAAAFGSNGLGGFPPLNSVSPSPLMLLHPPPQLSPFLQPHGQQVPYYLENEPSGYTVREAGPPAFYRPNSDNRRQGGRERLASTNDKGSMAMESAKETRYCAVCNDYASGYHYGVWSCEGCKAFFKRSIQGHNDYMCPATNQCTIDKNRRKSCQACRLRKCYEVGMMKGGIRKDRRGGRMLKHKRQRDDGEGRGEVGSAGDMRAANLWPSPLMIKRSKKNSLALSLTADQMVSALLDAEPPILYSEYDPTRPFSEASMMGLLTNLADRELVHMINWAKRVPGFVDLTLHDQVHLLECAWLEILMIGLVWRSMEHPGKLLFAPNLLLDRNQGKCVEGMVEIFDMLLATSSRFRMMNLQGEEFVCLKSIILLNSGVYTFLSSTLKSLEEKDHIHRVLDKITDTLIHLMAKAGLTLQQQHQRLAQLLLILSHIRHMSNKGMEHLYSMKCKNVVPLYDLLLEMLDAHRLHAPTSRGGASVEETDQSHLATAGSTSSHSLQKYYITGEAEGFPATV

For this assay, the target named is Estrogen receptor (Homo sapiens) (UniProt P03372). Kind of assay: qHTS assay for small molecule agonists of estrogen receptor alpha signaling (AID 588514). Further: nearly all actives have a fitted effect of over 70% in size. The note with it: ER-alpha-UAS-bla HEK293, beta-lactamase ratio, 18 h; series mostly up to 76.8 µM. An excerpt:
NIH Chemical Genomics Center [NCGC]
U.S. Environmental Protection Agency [EPA]
National Institutes of Environmental Health Sciences [NIEHS]
National Toxicology Program [NTP]
Estrogen receptor alpha (ER-alpha) is an important member of nuclear hormone receptors. ER-alpha plays important role in breast cancer as well as in other women's health issues. The majority of breast cancers is estrogen receptor (ER) positive and depends on estrogen for growth. There is also growing concern for some of environmental chemicals which may contribute the increasing the incidence of breast cancer. Therefore, it is important to understand the effect of environmental chemicals in ER-alpha signaling pathway.
NCGC Assay Protocol Summary
Using a beta-lactamase reporter-gene under control of the ER response element, a cell-based assay [ER-alpha-UAS-bla GripTiteTM cell-Based Assay from Invitrogen] was used to measure ER-alpha signaling pathway in agonist mode. ER-alpha-UAS-bla-GripTite HEK 293 cells were used with assay medium containing 2% charcoal/dextran treated FBS, 0.1 mM NEAA and 1 mM sodium pyruvate. Cells were cultured in this assay medium overnight in the flasks before the assay. The assay was performed in clear bottom black Greiner 1536-well plates. 17-beta-estradiol was used as a positive control in the screen. Library compounds were measured for their ability to either stimulate the reporter gene activity. Compounds were screened in a titration series in 1536-well format. […] Data was normalized relative to 17-beta-estradiol control (20 nM, 100%), and DMSO only wells (basal, 0%). Concentration-response titration points for each compound were fitted to the Hill equation yielding concentrations of half-maximal stimulation (EC50) and maximal response (efficacy) values.
qHTS protocol for ER-alpha beta-lactamase assay in agonist mode
[Step] [Parameter] [Value] [Description]
1. Reagent; 6 uL; 5000 cells/well
2. Incubation; 37 C for 4 hrs
4. Controls (17-beta-estradiol); 23 nL
- Dose response, start 1uM, 1:3 dilutions with duplicates
- Two columns with 20 and 0.5 nM (final) concentration.
5. Incubation; 37 C for 18 hrs
6. Detection reagent; 1 uL of CCF4-dye
7. Incubation; RT for 2 hrs
8. Detection; Fluorescence; Envision plate reader or Acumen plate reader
Consider `CCCCCCCCCCCCCCCC`, for which the Potency result was “inactive”.
Consider `COC(=O)c1cccc(C(=O)OC)c1`, for which the Potency entry was “inactive”.
The same measure for `CCOC(=O)C1=NN(c2ccc(Cl)cc2Cl)C(C)(C(=O)OCC)C1` (stereo not given): “inactive”; for `C/C(=C\C(C)CC(C)CC(C)C)C1CC(=O)OC1=O` (stereo not given): “inactive”; for `CC(Cl)(Cl)C(=O)OCCOc1cc(Cl)c(Cl)cc1Cl`: “inactive”.
Consider `CCCCCCCCCc1ccccc1`, for which the Potency result was “inactive”.
Take `CO[Si](OC)(OC)c1ccccc1`: the Potency entry is “inactive”.
Regarding `O=C1CCCCCCCCCCC1`, the Potency entry is “inactive”.
`CC1(C)CC(N)CC(C)(CN)C1` (stereo not given): the Potency entry is “inactive”.
For `CCCCCCCCCCCCCCC(=O)OC`, the Potency entry is “inactive”.
Regarding `CC1(C)[C@@H](C=C(Cl)Cl)[C@@H]1C(=O)OCc1cccc(Oc2ccccc2)c1`, the Potency result was “inactive”.
As to `CC(C)OB(OC(C)C)OC(C)C`, the Potency entry was “inactive”.
Turning to `COC(=O)c1cccc(C)c1S(=O)(=O)NC(=O)Nc1nc(OCC(F)(F)F)nc(N(C)C)n1`, the Potency entry was “inactive”.
Turning to `Cc1nn(C)c(Oc2ccccc2)c1/C=N/OCc1ccc(C(=O)OC(C)(C)C)cc1`, the Potency entry was “inactive”.
Turning to `Nc1cc(Cl)nc(C(=O)O)c1Cl`, the Potency result was “inactive”.
As for `CC(C)c1ccc(C(C)C)cc1`, the Potency result was “inactive”.
With `O=C(O)CN(CCCN(CC(=O)O)CC(=O)O)CC(=O)O`, the Potency was 8.91 µM (active).
With `Fc1ccc(Br)cc1`, the Potency result is “inactive”.
Consider `C1CCC2(CCCCO2)OC1`, for which the Potency result is “inactive”.
Next, `CCC(=O)OCCc1ccccc1`: “inactive”; `CCCCOCCOCCOC(=O)CCCCC(=O)OCCOCCOCCCC`: “inactive”; `CC(C)c1cccc(C(C)C)c1`: “inactive”.
As to `O=[N+]([O-])c1ccc2c(c1)Cc1ccccc1-2`, the Potency entry was “inactive”.
Take `CC1(C)[C@@H]([C@@H](Br)C(Br)(Br)Br)[C@H]1C(=O)O[C@H](C#N)c1cccc(Oc2ccccc2)c1`: the Potency entry was “inactive”.
`CCCCOCCOCCOC(C)=O`: the Potency result is “inactive”.
Consider `CCCCOCC(C)OCC(C)O` (stereo not given), for which the Potency entry was “inactive”.
As for `CCCCOC(=O)c1ccccc1`, the Potency entry is “inactive”.
For the compound `Nc1nc(N)nc(-c2ccccc2)n1`, the Potency entry was “inactive”.
For the compound `C[N+](C)(C)CC(O)CCl` (stereo not given), the Potency entry is “inactive”.
As to `CCC(C)(C)C1CCC(O)CC1` (stereo not given), the Potency result is “inactive”.
Next, `C=C(C)C(=O)OCCN(C)C`: “inactive”; `CCCCCCCCCCCCCC(=O)OC`: “inactive”; `CC(C)CCCCCOC(=O)CS`: “inactive”.
In the case of `CCCCCCCCCCO`, the Potency entry was “inactive”.
The same measure for `COCCO`: “inactive”; for `C=CCOC(=O)CC(C)C`: “inactive”; for `Cc1cc(C)c(N)c(Cl)c1`: “inactive”.
Take `CCCC/C=C\CCCCCCCCO`: the Potency entry is “inactive”.
In the case of `CCCCCCCCCCCC(=O)N(C)CC(=O)O`, the Potency result was “inactive”.
Turning to `CCOC(=O)C(C)Oc1ccc(Oc2cnc3cc(Cl)ccc3n2)cc1` (stereo not given), the Potency result is “inactive”.

Values taken from PubChem BioAssay (NCATS).
